# IL1B secr inh – inflammasome signaling inhibition, IL-1 beta readout | THP-1 LPS/ATP IL-1B secretion, AlphaLISA, 16 h; hits give low values | activity change, % at 57.5 µM | 4.7% of 360,000 active; in the data active = activity change below about -50%; inconclusive = mostly about -30% to -49%
#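 Secreted IL-1B measured by AlphaLISA bead assay after 16 h compound exposure of THP-1 cells; compounds (final up to 57.5 uM) added 1 h before LPS (250 ng/mL) and ATP (1.25 mM) stimulation; lower signal means less secretion.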
# Six1-Eya2 blk – Six1/Eya2 interaction inhibition; Q15475+O00167; AlphaScreen GST-Six1/His-Eya2 binding, biochemical; hits give low values; 0.56% of 360,000 active; activity change, % (no concentration beside the values); in the data active = activity change below about -65%; inconclusive = mostly about -30% to -63%
#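 Six1/Eya2 binding was read as AlphaScreen signal after compounds were pinned into GST-Six1 plus His-tagged Eya2 (5X stock 250/500 nM) in pH 8.0 Tris/NaCl/TCEP buffer, beads added, then incubated 1 h, 37 C, dark.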
# CtBP-E1A blk – inhibitors of CtBP/E1A interaction. AlphaScreen GST-E1A/His-CtBP binding, 1536-well; hits give low values. 0.49% of 340,000 active. activity change, % (no concentration beside the values); in the data active = activity change below about -65%; inconclusive = mostly about -30% to -63%
#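 In 5 uL wells, 23 nL compound meets equimolar GST-E1A and His-CtBP (5X stock 125 nM each) for 2 h, 37 °C. Beads (5X, 50 ug/mL) then 1 h, 37 °C, dark.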
# DT40 TDP1 no CPT – qHTS for Inhibitors of human tyrosyl-DNA phosphodiesterase 1 (TDP1): qHTS in cells in absence of CPT | DT40 Tdp1-/- hTDP1 cells, no CPT, ATP luminescence, 48 h | Potency, µM (titrated, usually from 46.2 µM), for inactives: at the highest dose activity change, negative = growth inhibition, hits mostly inhibitors | 15% of 420,000 active; also: potency is read from the fitted curve at half-maximal effect; nearly all actives have a fitted effect of over 55% in size
#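 Chicken DT40 Tdp1-/- cells stably complemented with human TDP1 were seeded at 400 cells/well with DMSO in place of 20 nM camptothecin. After compound pinning, cells grew at least 48 hr at 37 °C; viability read by CellTiter-Glo luminescence.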
# TDP1 cell CPT – DT40-hTDP1 cell growth loss with CPT; AID 686979; Potency, µM (series often up to 46.2 µM), for the others: at the top dose activity change, negative = growth inhibition, most hits filed as inhibitors; 12% of 420,000 active; chicken DT40 Tdp1-/-;hTDP1 cells + 20 nM CPT, ATP luminescence, 48 h; also: potency is read from the fitted curve at half-maximal effect; nearly all actives have a fitted effect of over 55% in size
#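 Chicken DT40 Tdp1-/- cells complemented with human TDP1, 400 cells/well, exposed to compounds plus 20 nM camptothecin for at least 48 h at 37 C; viability read as ATP content by CellTiter-Glo luminescence.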
# TDP1 inh – TDP1 (human) enzyme inhibition. 0.28% of 350,000 active. Potency, µM (doses to about 130 µM), without a hit: at the top dose activity change, negative = inhibition, usual class: inhibitors. recombinant TDP1, AlphaScreen DNA substrate cleavage. AID 485290; also: potency is read from the fitted curve at half-maximal effect; nearly all actives have a fitted effect of over 40% in size
# Target sequence (Q9NUW8 whole entry, looked up): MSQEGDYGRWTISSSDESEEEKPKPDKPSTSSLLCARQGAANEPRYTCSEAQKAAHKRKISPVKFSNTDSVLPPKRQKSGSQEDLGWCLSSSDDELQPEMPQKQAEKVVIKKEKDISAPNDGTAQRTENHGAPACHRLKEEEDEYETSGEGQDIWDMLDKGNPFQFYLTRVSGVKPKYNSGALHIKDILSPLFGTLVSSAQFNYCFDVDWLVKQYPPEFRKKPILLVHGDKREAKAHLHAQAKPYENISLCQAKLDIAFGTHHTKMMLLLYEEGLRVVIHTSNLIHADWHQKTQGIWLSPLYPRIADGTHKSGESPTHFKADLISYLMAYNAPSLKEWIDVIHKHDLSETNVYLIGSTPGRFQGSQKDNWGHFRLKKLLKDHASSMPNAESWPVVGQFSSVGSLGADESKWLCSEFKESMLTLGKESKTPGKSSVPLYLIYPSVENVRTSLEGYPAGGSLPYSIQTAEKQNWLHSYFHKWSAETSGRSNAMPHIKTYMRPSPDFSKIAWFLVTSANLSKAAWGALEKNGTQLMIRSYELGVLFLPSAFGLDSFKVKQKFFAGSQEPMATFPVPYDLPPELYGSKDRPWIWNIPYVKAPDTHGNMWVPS
#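 Recombinant E. coli-expressed Tdp1 (1 nM) preincubated with compound 15 min at RT, then 5'-biotin/3'-phosphotyrosine-FITC DNA substrate (15 nM) added for 5 min. AlphaScreen beads (10 ug/ml) added, 10 min RT; tyrosine-FITC cleavage read as signal loss.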
# An asterisk follows results filed as active; ? = inconclusive; . = no result shown; [ ] = dose if it differs, or a comment. Most compounds without a hit are left out; they make up all but 18% or so of the library. Unless noted, calls follow the shape of the dose curve; as a rule, active = well fitted curve in the direction sought with a large enough effect; inconclusive = small, poorly fitted or top-dose-only effect, or another doubt; inactive = no such curve, though single readings can be large; an effect the other way counts as inactive or inconclusive. % is scaled to controls: 0 for no effect and ±100 for the full control effect.
SMILES,IL1B secr inh,Six1-Eya2 blk,CtBP-E1A blk,DT40 TDP1 no CPT,TDP1 cell CPT,TDP1 inh
N=c1c2c3c(sc2nc2n1CCCCC2)CCCCC3,-11.6,-8.3,0.3,11.6µM*,23.1µM*,0.0%
Cc1ccccc1CN1C[C@@H]2C[C@@H](c3cn[nH]c3-c3ccccc3)N3CCC[C@@]23C1=O,-63.0*,-3.9,.,?,?,2.7%
CCOC(=O)c1cnc(SC2CC(=O)N(c3ccc(C)cc3)C2=O)nc1N (stereo not given),0.0,1.8,9.7,4.11µM*,3.26µM*,5.1%
CCOc1ccccc1N1CN(C2CCCCC2)CNC1=S,-6.4,-1.7,-13.0,-9.4%,-4.9%,-2.6%
CC1(C)[C@@H](O)CC[C@]2(C)C3C(O)C=C4[C@H]5C[C@@](C)(C(=O)O)CC[C@]5(C)CC[C@]4(C)[C@]3(C)CC[C@@H]12 (stereo not given in full),.,.,.,.,.,4.7%
c1coc(CNc2ncnc3nc[nH]c23)c1,10.8,3.1,-0.2,-28.0%,-25.8%,2.6%
CCOc1cccc(C=Nc2cc(C)cc(C)c2O)c1O,0.0,-4.2,-5.1,?,14.6µM*,14.3%
COc1ccc(-c2oc3ccccc3c(=O)c2O)cc1,.,.,.,-0.3%,-2.9%,11.9%[56.1 µM]
O=C(NNC(=O)c1sccc1-n1cccc1)c1ccccc1,7.4,0.0,-3.2,?,?,0.0%
CC(C)CC(NC(=O)OCC1c2ccccc2-c2ccccc21)C(=O)O (stereo not given),.,.,.,22.3%,-2.6%,4.5%
O=C(CCOc1ccccc1)NO,.,.,.,11.2µM*,10µM*,.
CCCCOc1c(Cl)cc(C(=O)N2CCN(CC(=O)N3CCCC3)CC2)cc1OCC,-11.1,6.0,-15.1,?,?,1.0%
COc1ccc(-c2nc3c(c(=O)[nH]c(=O)n3Cc3ccccc3)n2CCO)cc1,50.5,-5.4,14.0,-9.0%,2.1%,3.2%
COc1ccc(C(=O)Nc2ccncc2)cc1[N+](=O)[O-],-79.0*,-7.0,10.4,-19.9%,-29.2%,.
CNc1nc(Cl)c(SC)c(NCc2cccc(OC)c2)n1,37.2,9.6,4.2,23.1µM*,?,.
O=S1(=O)C=C(Sc2nc3cc(Cl)ccc3o2)c2ccccc21,-118.9*,-6.8,1.2,0.461µM*,0.581µM*,-1.0%
CCc1ccc(-n2c(N3CCN(c4cccc(Cl)c4)CC3)nc3ccccc3c2=O)cc1,.,.,.,8.2µM*,6.51µM*,2.3%
COc1cc(C(=O)NC2CCCCC2)ccc1OCc1ccc(Cl)cc1Cl,-17.0,24.1,6.8,-18.4%,-25.9%,2.2%
Cc1cc(C)cc(-n2ccnc2SCC(=O)Nc2cccc3ccccc23)c1,.,.,.,18.4µM*,20.6µM*,13.2%
Cc1ccc(-n2ncc(C(=O)Nc3cc(Cl)ccc3C)c2C2CCNCC2)cc1C,-29.7,-7.3,-0.7,23.1µM*,16.4µM*,-1.2%
Cc1ccc(F)cc1C(=O)N1CCCCC1c1cc(C(=O)NCc2ccccc2)no1 (stereo not given),2.2,-2.3,-1.1,?,13µM*,.
CC(C)(C)c1ccc(-c2nc(-c3ccncc3)no2)cc1,51.2,8.6,-5.1,16.4µM*,?,-8.0%[56.1 µM]
Cc1cc(C)c(S(=O)(=O)Nc2ccc3oc(C)c(C(=O)OC(C)C)c3c2)cc1C,.,.,.,13µM*,?,.
COC(=O)C1CCN(C(=O)/C=C/c2ccc3c(c2)OCO3)CC1,23.1,-0.8,-3.1,16.4µM*,?,.
Cc1cc(NC(=O)C(=O)NCCN2CCN(C(=O)c3cccs3)CC2)ccc1Br,?,0.0,0.0,?,?,4.9%
SMILES,IL1B secr inh,Six1-Eya2 blk,CtBP-E1A blk,DT40 TDP1 no CPT,TDP1 cell CPT,TDP1 inh
CCn1ncc(/C=N\NC(=O)c2cc(-c3ccc(C)cc3C)nc3ccccc23)c1C,0.0,-5.3,-4.8,?,?,7.5%
Cc1ccc(-n2nc3c(N4CCC(C(=O)NCCc5cccs5)CC4)nnc(C)c3c2C)cc1,-3.5,1.9,-9.8,29.1µM*,25.9µM*,1.6%
N#CCc1ccc(NC(=O)c2cc(S(=O)(=O)N3CCOCC3)ccc2Cl)cc1,23.0,1.4,-26.0,18.4µM*,16.4µM*,3.0%
CC1(C)CC(=O)C(C(C2=C(O)CC(C)(C)CC2=O)c2cccs2)C(=O)C1 (stereo not given),-96.1*,7.0,7.6,?,?,-7.3%
CCC1(c2ccccc2)NC(=O)N(CC(=O)N(C)CC(=O)Nc2ccc(F)c(F)c2F)C1=O (stereo not given),6.7,5.6,-1.4,-25.3%,-16.2%,0.3%
CCc1nc2ccccc2c(=O)n1NC(=O)c1c(O)c2ccccc2n(CC)c1=O,60.5,0.0,5.9,?,?,-1.2%
CC(C)Sc1sc(C(=O)O)c(-c2ccc(Cl)cc2)c1C#N,26.8,0.0,3.6,-10.9%,18.5%,2.7%
COc1cccc(CNc2ccc3[nH]c(=O)[nH]c3c2)c1OCc1ccccc1Cl,-5.2,?,?,?,?,13.6%
CCOC(=O)CSc1nc2c(sc(=S)n2Cc2ccco2)c(=O)n1-c1ccc(F)cc1,13.8,-13.5,-3.8,-12.4%,-22.7%,7.3%
O=C(O)c1cc2ccccc2cn1,5.6,-79.9*,-84.2*,-0.4%,0.3%,.
Cc1ccc(CN(Cc2ccco2)C(=O)COc2ccc(C)c(C)c2)cc1,.,.,.,16.4µM*,23.1µM*,6.1%
O=C(CCn1cnc2onc(-c3ccc(F)cc3)c2c1=O)N1CCN(c2ccccc2F)CC1,.,.,.,?,?,3.2%
Cc1cccc(CS(=O)(=O)Cc2ccc(C(=O)NCc3ccc(F)cc3)o2)c1,.,.,.,?,20.6µM*,5.2%
COc1ccccc1CN(C)C(=O)c1ccc(COc2ccccc2)cc1,-75.7*,-1.8,-4.0,?,16.4µM*,-15.9%
COC1=C(Nc2ccc(OC)cc2)C(=O)c2ccccc2C1=O,?,-75.3*,12.3,14.6µM*,29.1µM*,11.8%
O=C(COC(=O)c1cc(-c2ccccc2)nc2c(Cl)cccc12)c1ccc(F)cc1,.,.,.,?,-29.9%,.
CC(C)NC(=O)COC(=O)c1ccccc1Oc1ccccc1,-1.7,-0.7,7.7,-18.6%,0.8%,6.8%
CCOc1ccc(CCNC(=O)CCC(=O)N2CCOc3ccc(C)cc32)cc1OCC,-10.6,1.0,-5.1,?,?,.

# Bioassay records: PubChem, National Center for Advancing Translational Sciences (NCATS)
